Measured values reported in PubChem BioAssay (EPA / NIEHS).
Where “and” joins values, the source holds several entries; their conditions need not be identical. Equal values may be shown once. A structure can be active in one record and inactive in another. Calls of active or inactive are those of the source. How the source made its calls: active means hit-call score of the fitted dose curve at least 0.9, where 1 is the maximum; inactive means score below 0.9.

Columns and labels:
[1] = read-out: Interleukin-8 (IL8), CXCL8 (gene 3576); assay: BSK_MyoF_IL8: BioMAP Diversity Plus: MyoF Assay for Interleukin-8 (IL8) Biomarker Activity (AID 2284261); details: primary human lung fibroblasts
Summary of the method: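 ELISA read-out of IL-8 from primary human lung fibroblasts, 24 h post-dose; positive-direction curve fitting relative to DMSO vehicle baseline.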

Decorin, DCN (gene 1634) = assay: BSK_MyoF_Decorin: BioMAP Diversity Plus: MyoF Assay for Decorin Biomarker Activity (AID 2284265); details: primary human lung fibroblasts
Summary of the method: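 Human lung fibroblasts in the MyoF system were exposed to compound for 24 h, after which decorin was quantified by ELISA. Activity was fitted in the positive direction relative to DMSO negative control.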

[2] = BSK_MyoF_SRB: Viability Assessment in the BioMAP Diversity Plus: MyoF Assay (AID 2284267); details: primary human lung fibroblasts;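 further: total protein by SRB absorbance in parallel cultures as cytotoxicity measure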
Summary of the method: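 Lung fibroblast cultures, 24 h post-dose; fix 10% TCA, stain 0.1% SRB, read 560 nm. Signal = total protein as cytotoxicity measure; fitted relative to DMSO negative control.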

[3] = read-out: Matrix Metallopeptidase 1 (MMP1), MMP1 (gene 4312); assay: BSK_MyoF_MMP1: BioMAP Diversity Plus: MyoF Assay for Matrix Metallopeptidase 1 (MMP1) Biomarker Activity (AID 2284268); details: primary human lung fibroblasts
Summary of the method: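 ELISA readout of MMP1 in primary human lung fibroblast cultures, 24 h post-dosing. Gain of signal versus DMSO vehicle control defines activity. Parallel SRB staining (0.1% after 10% TCA fixation, 560 nm) flags overt cytotoxicity.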

[4] = read-out: Intercellular Adhesion Molecule 1 (ICAM1), ICAM1 (gene 3383); assay: BSK_BF4T_ICAM1: BioMAP Diversity Plus: BF4T Assay for Intercellular Adhesion Molecule 1 (ICAM1) Biomarker Activity (AID 2284260); details: primary human bronchial epithelial cells with fibroblasts
Summary of the method: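 ICAM-1 levels measured by ELISA after 24 h chemical treatment of bronchial epithelial cell/dermal fibroblast co-cultures, read against DMSO baseline. Overt cytotoxicity checked in parallel cultures by sulforhodamine B staining.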

CD90, THY1 (gene 7070) = assay: BSK_BF4T_CD90: BioMAP Diversity Plus: BF4T Assay for CD90 Biomarker Activity (AID 2284262); details: primary human bronchial epithelial cells with fibroblasts
Summary of the method: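 CD90 levels by ELISA after 24 h treatment of human bronchial epithelial cell/dermal fibroblast cultures, analysed versus DMSO. Overt cytotoxicity checked in parallel cultures by sulforhodamine B staining.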

[5] = read-out: Interleukin-8 (IL8), CXCL8 (gene 3576); assay: BSK_BF4T_IL8: BioMAP Diversity Plus: BF4T Assay for Interleukin-8 (IL8) Biomarker Activity (AID 2284263); details: primary human bronchial epithelial cells with fibroblasts
Summary of the method: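 Human bronchial epithelial cells with dermal fibroblasts co-culture; IL-8 measured by ELISA 24 hours after dosing, fitted vs DMSO. Cytotoxicity tracked in parallel cultures by SRB total-protein staining.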

[6] = read-out: Interleukin-1 alpha (IL1a), IL1A (gene 3552); assay: BSK_BF4T_IL1a: BioMAP Diversity Plus: BF4T Assay for Interleukin-1 alpha (IL1a) Biomarker Activity (AID 2284264); details: primary human bronchial epithelial cells with fibroblasts
Summary of the method: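 ELISA read-out of IL-1α from bronchial epithelial cell/dermal fibroblast co-cultures 24 h after compound addition. Increases scored against DMSO negative control. Cytotoxicity monitored by sulforhodamine B staining of parallel cultures.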

KRT18 (gene 3875) [7] = assay: BSK_BF4T_Keratin818: BioMAP Diversity Plus: BF4T Assay for Keratin 818 Biomarker Activity (AID 2284266); details: primary human bronchial epithelial cells with fibroblasts
Summary of the method: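 Keratin 8/18 levels quantified by ELISA after 24 h chemical treatment of bronchial epithelial cell/dermal fibroblast co-cultures, fitted in positive direction relative to DMSO. Parallel SRB staining tracks overt cytotoxicity.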

[8] = read-out: Matrix Metallopeptidase 1 (MMP1), MMP1 (gene 4312); assay: BSK_BF4T_MMP1: BioMAP Diversity Plus: BF4T Assay for Matrix Metallopeptidase 1 (MMP1) Biomarker Activity (AID 2284270); details: primary human bronchial epithelial cells with fibroblasts
Summary of the method: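 MMP-1 quantified by ELISA in primary human bronchial epithelial/dermal fibroblast co-cultures, 24 hours post-dosing, with DMSO as baseline; parallel sulforhodamine B staining (560 nm) tracks overt cytotoxicity.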

[9] = read-out: Matrix Metallopeptidase 3 (MMP3), MMP3 (gene 4314); assay: BSK_BF4T_MMP3: BioMAP Diversity Plus: BF4T Assay for Matrix Metallopeptidase 3 (MMP3) Biomarker Activity (AID 2284271); details: primary human bronchial epithelial cells with fibroblasts
Summary of the method: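 MMP-3 level read by ELISA after 24 h chemical exposure of bronchial epithelial cell/dermal fibroblast co-cultures, fitted upward relative to DMSO. Parallel cultures stained with 0.1% SRB after TCA fixation gauge overt cytotoxicity.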

[10] = read-out: Tissue plasminogen activator (tPA), PLAT (gene 5327); assay: BSK_BF4T_tPA: BioMAP Diversity Plus: BF4T Assay for Tissue plasminogen activator (tPA) Biomarker Activity (AID 2284272); details: primary human bronchial epithelial cells with fibroblasts
Summary of the method: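 tPA level quantified by ELISA at 24 h post-treatment in bronchial epithelial/dermal fibroblast co-cultures, gain of signal scored against DMSO baseline. Parallel cultures stained with 0.1% SRB (560 nm) to flag overt cytotoxicity.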

[11] = read-out: Plasminogen Activator Inhibitor-1 (PAI1), SERPINE1 (gene 5054); assay: BSK_BF4T_PAI1: BioMAP Diversity Plus: BF4T Assay for Plasminogen Activator Inhibitor-1 (PAI1) Biomarker Activity (AID 2284273); details: primary human bronchial epithelial cells with fibroblasts
Summary of the method: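 PAI-1 levels quantified by ELISA 24 h post-dosing in bronchial epithelial cell plus dermal fibroblast cultures. Signal gain referenced to DMSO baseline. Sulforhodamine B total-protein staining of parallel wells checked cytotoxicity.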

[12] = BSK_BF4T_SRB: Viability Assessment in the BioMAP Diversity Plus: BF4T Assay (AID 2284274); details: primary human bronchial epithelial cells with fibroblasts
Summary of the method: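 Cytotoxicity measured as total protein: cells fixed with 10% TCA, stained with 0.1% SRB, read at 560 nm. Bronchial epithelial/dermal fibroblast co-culture, 24 h after dosing, with positive-direction fitting relative to DMSO.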

[13] = read-out: urokinase Plasminogen Activator (uPA), PLAU (gene 5328); assay: BSK_BF4T_uPA: BioMAP Diversity Plus: BF4T Assay for urokinase Plasminogen Activator (uPA) Biomarker Activity (AID 2284275); details: primary human bronchial epithelial cells with fibroblasts
Summary of the method: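 uPA levels measured by ELISA at 24 hours in BF4T cultures (bronchial epithelial cells plus dermal fibroblasts) and compared with DMSO; cytotoxicity tracked in parallel cultures by sulforhodamine B staining.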

[14] = read-out: Matrix Metallopeptidase 9 (MMP9), MMP9 (gene 4318); assay: BSK_BF4T_MMP9: BioMAP Diversity Plus: BF4T Assay for Matrix Metallopeptidase 9 (MMP9) Biomarker Activity (AID 2284276); details: primary human bronchial epithelial cells with fibroblasts
Summary of the method: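 MMP-9 levels were measured by ELISA after 24 h exposure of bronchial epithelial cell/dermal fibroblast co-cultures, with DMSO as baseline. Parallel cultures were stained with 0.1% SRB after TCA fixation, read at 560 nm, to flag overt cytotoxicity.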

[15] = read-out: Interferon-inducible T-cell alpha chemoattractant (ITAC), CXCL11 (gene 6373); assay: BSK_BE3C_ITAC: BioMAP Diversity Plus: BE3C Assay for Interferon-inducible T-cell alpha chemoattractant (ITAC) Biomarker Activity (AID 2284279); details: primary human bronchial epithelial cells
Summary of the method: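 The assay measures I-TAC levels by ELISA in human primary bronchial epithelial cell cultures 24 hours after chemical treatment. Values reflect signal increase over the DMSO baseline.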

[16] = read-out: Interleukin-8 (IL8), CXCL8 (gene 3576); assay: BSK_BE3C_IL8: BioMAP Diversity Plus: BE3C Assay for Interleukin-8 (IL8) Biomarker Activity (AID 2284280); details: primary human bronchial epithelial cells
Summary of the method: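 Dose human bronchial epithelial cells with chemical; incubate 24 h; quantify IL-8 by ELISA; fit response upward versus DMSO controls.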

[17] = read-out: Epidermal growth factor receptor (EGFR), EGFR (gene 1956); assay: BSK_BE3C_EGFR: BioMAP Diversity Plus: BE3C Assay for Epidermal growth factor receptor (EGFR) Biomarker Activity (AID 2284281); details: primary human bronchial epithelial cells
Summary of the method: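 ELISA read-out of EGFR levels on human bronchial epithelial primary cells collected 24 h post-dosing. DMSO served as negative control and baseline for gain-of-signal fitting.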

KRT18 (gene 3875) [18] = assay: BSK_BE3C_Keratin818: BioMAP Diversity Plus: BE3C Assay for Keratin 818 Biomarker Activity (AID 2284282); details: primary human bronchial epithelial cells
Summary of the method: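 ELISA read-out of Keratin 8/18 in BE3C human bronchial epithelial cultures, 24 h post-dosing; positive-direction fit vs DMSO baseline.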

Measured: AC50

COC1=CC(=O)C[C@@H](C)[C@]12Oc1c(Cl)c(OC)cc(OC)c1C2=O
active: [3] 20 µM
inactive: [1] | Decorin, DCN (gene 1634) | [2]

O=P(O)(O)CCC(F)(F)C(F)(F)C(F)(F)C(F)(F)C(F)(F)C(F)(F)F
inactive: [4] | [1] | CD90, THY1 (gene 7070) | [5] | [6] | Decorin, DCN (gene 1634) | KRT18 (gene 3875) [7] | [2] | [3] | [8] | [9] | [10] | [11] | [12] | [13] | [14] | [15] | [16] | [17] | KRT18 (gene 3875) [18]
active: [10] 14.6 µM

Oc1cc2ccccc2cc1O
inactive: [1] | Decorin, DCN (gene 1634) | [2] | [3]

O=C1NS(=O)(=O)c2ccccc21
inactive: [15] | [16] | [17] | KRT18 (gene 3875) [18]

Clc1ccc(Nc2nnc(Cc3ccncc3)c3ccccc23)cc1
inactive: [1] | Decorin, DCN (gene 1634) | [3]

OCCN1CN(CCO)CN(CCO)C1
inactive: [1] | Decorin, DCN (gene 1634) | [2] | [3]

Cc1ccc(N=Nc2c(O)ccc3ccccc23)c(C)c1
inactive: [1] | Decorin, DCN (gene 1634) | [2] | [3]

COc1cc(OC)nc(NC(=O)NS(=O)(=O)Nc2ccccc2C(=O)N(C)C)n1
inactive: [1] | Decorin, DCN (gene 1634) | [2] | [3]

C=CC(C)(CCC=C(C)C)OC(C)=O (stereo not given)
inactive: [1] | Decorin, DCN (gene 1634) | [2] | [3]

CN(C)c1ccc(C(=C2C=CC(=[N+](C)C)C=C2)c2ccccc2)cc1
active: [1] 2.76 µM | [2] 0.485 µM
inactive: Decorin, DCN (gene 1634) | [3]

CC[N+](CC)(CC)Cc1ccccc1
inactive: [1] | Decorin, DCN (gene 1634) | [2] | [3]

C=CC(=C)CC/C=C(\C)CCC=C(C)C
inactive: [1] | Decorin, DCN (gene 1634) | [2] | [3]

CCCCCCCCCCCC
active: [15] 8.03 µM and 6.71 µM | [16] 9.52 µM | [17] 5.07 µM | KRT18 (gene 3875) [18] 5.09 µM
inactive: [16] | [17] | KRT18 (gene 3875) [18]

Oc1c(Cl)cc(Cl)cc1Sc1cc(Cl)cc(Cl)c1O
active: [15] 3.3 µM and 3.57 µM | [16] 11.7 µM and 11.1 µM | [17] 4.89 µM and 4.9 µM | KRT18 (gene 3875) [18] 9.64 µM and 7.03 µM
